Experimental data published in publication PMC4336329 (PLoS ONE, 2015).
The campaign covered roughly 310,000 compounds. About 14,000 (4.5%) showed an effect of 50% or more. The effect is printed as a negative number. The full list was thinned out, with strong results kept by preference.

target: human ether-à-go-go-related gene (hERG) potassium channel (human, UniProt Q12809); assay: primary screen, population patch clamp on CHO cells stably expressing hERG; higher = less effect of the substance
Method: Briefly, Chinese hamster ovary (CHO) cells stably expressing the hERG channel were dislodged from tissue culture flasks and dispensed into PPC plates. […] During the recording, background leak currents were estimated by a 100 ms step to -80 mV from an initial holding potential of -70 mV and subtracted from the subsequent current measurement. The campaign was conducted in two phases using slight differences in recording protocol. In the first phase, the initial voltage pulse used a 100 ms step to -30 mV from a holding potential of -70 mV, a 2 s conditioning step to +25 mV, and a 2 s test step to -30 mV. During the second phase of the screen, the potential during the conditioning step was raised to +45 mV. In both phases of the campaign, a secondary voltage pulse was applied using the same parameters as the second phase initial pulse. The initial and secondary pulses were applied in the absence of compound, and upon application of 1 μM and 10 μM test concentrations. […]
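Also: peak tail current of the secondary pulse compared with the same well before compound.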

Chain of human ether-à-go-go-related gene (hERG) potassium channel (Q12809 whole entry, looked up): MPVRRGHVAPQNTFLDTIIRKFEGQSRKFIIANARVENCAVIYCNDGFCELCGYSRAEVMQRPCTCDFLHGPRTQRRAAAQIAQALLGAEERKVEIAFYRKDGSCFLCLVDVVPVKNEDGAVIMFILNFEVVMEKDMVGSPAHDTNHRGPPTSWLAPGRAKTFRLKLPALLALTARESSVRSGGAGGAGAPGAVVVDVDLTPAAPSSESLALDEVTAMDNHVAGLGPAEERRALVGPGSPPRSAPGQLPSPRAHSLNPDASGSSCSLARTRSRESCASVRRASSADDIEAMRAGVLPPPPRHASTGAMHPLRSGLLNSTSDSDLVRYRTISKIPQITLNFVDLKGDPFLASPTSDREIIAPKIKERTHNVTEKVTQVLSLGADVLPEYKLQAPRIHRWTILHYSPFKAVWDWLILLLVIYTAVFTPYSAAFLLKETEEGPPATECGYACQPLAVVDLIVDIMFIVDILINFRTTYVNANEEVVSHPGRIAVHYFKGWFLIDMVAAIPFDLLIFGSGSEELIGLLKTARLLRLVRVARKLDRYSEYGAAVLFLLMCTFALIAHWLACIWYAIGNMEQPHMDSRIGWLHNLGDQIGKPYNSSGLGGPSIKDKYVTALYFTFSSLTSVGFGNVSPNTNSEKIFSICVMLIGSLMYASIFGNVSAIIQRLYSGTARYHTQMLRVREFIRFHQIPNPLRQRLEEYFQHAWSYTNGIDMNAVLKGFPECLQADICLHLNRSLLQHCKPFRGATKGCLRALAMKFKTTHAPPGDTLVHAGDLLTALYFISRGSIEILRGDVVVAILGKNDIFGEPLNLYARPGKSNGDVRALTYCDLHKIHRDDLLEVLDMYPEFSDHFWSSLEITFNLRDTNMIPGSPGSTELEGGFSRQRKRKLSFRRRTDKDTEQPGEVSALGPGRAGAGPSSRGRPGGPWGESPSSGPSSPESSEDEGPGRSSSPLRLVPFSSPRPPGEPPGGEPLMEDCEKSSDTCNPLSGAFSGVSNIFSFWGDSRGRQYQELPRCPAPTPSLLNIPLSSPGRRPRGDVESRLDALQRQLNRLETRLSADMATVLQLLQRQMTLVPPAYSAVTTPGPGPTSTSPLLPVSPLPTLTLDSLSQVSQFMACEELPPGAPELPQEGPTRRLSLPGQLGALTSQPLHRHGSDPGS

Row | Compound | hERG current change (%, negative = inhibition) at 10uM [%]
1 | CCC(=O)Nc1sc2c(c1C#N)CCCCC2 | 0.0585
2 | CCCCN(C)C(=O)c1cn(CC)c2nc(C)ccc2c1=O | -3.49
3 | CN(C)CCNc1c2c(c(C#N)c3nc4ccccc4n13)CCCC2 | -23.5
4 | CCOC(=O)N1CCN(S(=O)(=O)c2ccc(C)c(C(=O)NC3CCCCC3)c2)CC1 | 1.42
5 | CN(CCOc1ccc(Cl)cc1)C(=O)c1cc(S(=O)(=O)N2CCOCC2)ccc1N1CCCC1 | -63.7
6 | O=C(Nc1ccc2c(c1)OCO2)c1ccc(Cl)s1 | -2.22
7 | CCC(=O)N1CCc2cc(Br)cc(S(=O)(=O)N3CCCCCC3)c21 | -28.6
8 | COC(=O)c1cc(OC)c(OC)cc1NC(=O)c1cc(C(C)(C)C)oc1C | 5.71
9 | COc1ccc2oc(C(=O)N(C)Cc3ccc(OC(F)F)cc3)c(C)c2c1 | -53.8
10 | O=C(CCC(=O)c1cccs1)Nc1ccccc1F | 3.01
11 | CCCCOc1c(Br)cc(CNCCCN2CCOCC2)cc1OC.Cl | -35
12 | CC(=O)c1sc(NC(=O)c2ccc(COc3ccccc3Cl)o2)nc1C | 33.5
13 | CSc1ccc(/C=N/N2CCN(Cc3ccccc3)CC2)cc1 | -5.46
14 | CC(C)Cc1ccc(CN2CCCC(NC(=O)CSc3nncn3C)C2)cc1 (centres unmarked) | -23.7
15 | CN(Cc1ccccc1)C(=O)C1CCCN(Cc2cccc(Cl)c2)C1.O=C(O)C(=O)O (centres unmarked) | -23.5
16 | CCOC(=O)N1CCN(S(=O)(=O)c2ccc(C)cc2)CC1 | 17.9
17 | O=C(Cc1ncc(C(F)(F)F)cc1Cl)NCc1cccnc1 | 17.1
18 | O=C(N/N=C\c1ccco1)Nc1cccc(Cl)c1 | -5.83
19 | CC1=C(C(=O)N2CCN(C(=O)c3ccco3)CC2)C2(CCC(C)CC2)OC1=O (centres unmarked) | -63.8

Row | Compound | hERG current change (%, negative = inhibition) at 10uM [%]
20 | N/C(=N\OC(=O)/C=C/c1ccccc1)c1ccccc1 | 3.82
21 | Cc1ccc(F)cc1NC(=O)CN1CCN(Cc2ccccc2)CC1 | -63.2
22 | CN(C)CCN(C(=O)/C=C/c1cccs1)c1nc2c(F)cc(F)cc2s1.Cl | -47.8
23 | O=C(c1ccc(Cl)cc1)N1CCN(c2cc(=O)[nH]nc2-c2ccccc2)CC1 | -58.3
24 | CC(C)C(NC(=O)c1ccco1)C(=O)NCC(c1ccco1)N(C)C (centres unmarked) | 12.5
25 | O=C(CSc1nc2c(c(C(F)(F)F)n1)CCc1ccccc1-2)NCc1ccccc1 | 6.56
26 | Cn1c(SCc2cccnc2)nc2c(c1=O)SCC2 | 7.48
27 | CCOc1c2ccc(C(=O)N[C@H](C)C3CCCCC3)cc2nn1CCOC | -18.2
28 | Cc1ccc(OCC(=O)Nc2ccc(S(=O)(=O)Nc3ccccn3)cc2)cc1C | 24.4
29 | COc1ccc(-c2cc(C(=O)NCC3CCCO3)c3ccccc3n2)cc1 (centres unmarked) | -10.7
30 | CCOC(=O)C1CCCN(Cc2ccccc2OCC)C1 (centres unmarked) | -2.92
31 | N#Cc1cccc(S(=O)(=O)Nc2c(NC3CCCCC3)c3ccccc3oc2=O)c1 | -53.9
32 | Cc1ccnc2c(N3C(=O)C4C5c6ccccc6C(c6ccccc65)C4C3=O)cccc12 (centres unmarked) | -2.78
33 | CCN(CC)CCCN=C(C)C1=C(O)c2ccccc2C1=O | -41.2
34 | COc1ccc(CNC(=S)Nc2ccc(S(N)(=O)=O)cc2)cc1 | 22.1
35 | Cc1nc2ccc3nc(NC(=O)c4ccc5c(c4)OCCO5)sc3c2s1 | 2.9
36 | O=C(Cn1cnc2ccccc21)Nc1ccc(C(=O)O)cc1.O=C(O)C(=O)O | -71.4
37 | CCC(C)C1Nc2ccc(C(=O)NCCc3ccc(OC)c(OC)c3)cc2NC1=O (centres unmarked) | 20.4
38 | Cn1c(SCc2nc(-c3ccccc3)no2)nnc1-c1ccco1 | -18.4

Row | Compound | hERG current change (%, negative = inhibition) at 10uM [%]
39 | COC(=O)CCCC(=O)N1CCC(CO)(CCc2ccccc2)CC1 | -23.8
40 | Cl.c1cncc(CNc2ncnc3sc4c(c23)CCC4)c1 | -56.2
41 | O=C(CN1CCN(C(C(=O)Nc2ccc(Cl)cc2C(F)(F)F)c2ccccc2)CC1)NC1CC1 (centres unmarked) | -70.2
42 | COc1ccc(CCNC(=O)NC2CCCCC2)cc1 | 0.125
43 | CC(Oc1cccc(Cl)c1)C(=O)Nc1cc(S(=O)(=O)N2CCCCC2)ccc1N1CCOCC1 (centres unmarked) | -8.24
44 | CN(C)/C=C/C(=C\C(=O)C(F)(F)F)Nc1ccc(C(F)(F)F)cc1 | 2.83
45 | O=C1CCCN1CC1CCCN(Cc2nc(COc3ccccc3)no2)C1 (centres unmarked) | 28.6
46 | COc1ccc(CN(C(=O)c2cccs2)c2nccs2)cc1OC | -10.9
47 | Br.CN(CC(O)C[NH+]1CCOCC1)S(=O)(=O)[O-] (centres unmarked) | 17
48 | Cc1cc(Cl)ccc1C(=O)C1CCCN(C(=O)CCN2CCCO2)C1 (centres unmarked) | -1.54
49 | O=C1NCCCc2nc(Oc3ccccc3)sc21 | 0.239
50 | CCCN(c1ccccc1F)S(=O)(=O)c1cc(-c2cc(C)no2)ccc1OC | 6.91
51 | Cc1ccc(OCC(=O)NNC(=O)c2ccc(-n3cncn3)c([N+](=O)[O-])c2)cc1 | -2.51
52 | COC(=O)c1ccc(C(=O)OC)c(NC(=S)N2CCN(c3ccccc3F)CC2)c1 | -52.9
53 | COc1ccc(CN(C)C(=O)C23CC4CC(CC(C4)C2)C3)c(OC)c1 | -25
54 | O=C(c1ccc(Cl)s1)N1CCCC(N2CCN(c3ccc(F)cc3)CC2)C1 (centres unmarked) | -70.1
55 | CCN1CCN(C(=S)Nc2sc(C)c(-c3ccccc3)c2C(=O)OC)CC1 | 15.3
56 | O=C(CS(=O)(=O)c1ccccc1)Nc1nc(-c2ccccc2)cs1 | -51.9
